Assay results reported in article PMC11062922 (Nature Chemical Biology, 2023).
Where two headings read alike, the source gives them in different places.

Experiments:
ADCK3 = test system: ADCK3; design: species or system human, MV4-11 + K-562 + COLO205 + SK-N-BE2 + OVCAR-8; conditions: read-out: apparent Kd, n = 1
PI4KA = test system: PI4KA; design: species or system human, MV4-11 + K-562 + COLO205 + SK-N-BE2 + OVCAR-8; conditions: read-out: apparent Kd; compound concentrations: 100 nM and 1000 nM (sheet 'Samples'), CATDS: 8.9803456150084393E-2; n = 1
PIK3CA = test system: PIK3CA; design: species or system human, MV4-11 + K-562 + COLO205 + SK-N-BE2 + OVCAR-8; conditions: read-out: apparent Kd, n = 1
PIK3CB = test system: PIK3CB; design: species or system human, MV4-11 + K-562 + COLO205 + SK-N-BE2 + OVCAR-8; conditions: read-out: apparent Kd; compound concentrations: 100 nM and 1000 nM (sheet 'Samples'), CATDS: 0.118363122139114; n = 1
PIK3CD = test system: PIK3CD; design: species or system human, MV4-11 + K-562 + COLO205 + SK-N-BE2 + OVCAR-8; conditions: read-out: apparent Kd; compound concentrations: 100 nM and 1000 nM (sheet 'Samples'), CATDS: 0.63403927390637105; n = 1
PIK3CG = test system: PIK3CG; design: species or system human, MV4-11 + K-562 + COLO205 + SK-N-BE2 + OVCAR-8; conditions: read-out: apparent Kd, compound concentrations: 100 nM and 1000 nM (sheet 'Samples'), n = 1
PRKDC = test system: PRKDC; design: species or system human, MV4-11 + K-562 + COLO205 + SK-N-BE2 + OVCAR-8; conditions: read-out: apparent Kd; compound concentrations: 100 nM and 1000 nM (sheet 'Samples'), CATDS: 9.9642367307020793E-2; n = 1
SRRT = test system: SRRT; design: species or system human, MV4-11 + K-562 + COLO205 + SK-N-BE2 + OVCAR-8; conditions: read-out: apparent Kd; compound concentrations: 100 nM and 1000 nM (sheet 'Samples'), CATDS: 7.4591136223679494E-2; n = 1
TOP2B = test system: TOP2B; design: species or system human, MV4-11 + K-562 + COLO205 + SK-N-BE2 + OVCAR-8; conditions: read-out: apparent Kd; compound concentrations: 100 nM and 1000 nM (sheet 'Samples'), CATDS: 7.4747311850649895E-2; n = 1
CLK1 = test system: CLK1; design: species or system human, MV4-11 + K-562 + COLO205 + SK-N-BE2 + OVCAR-8; conditions: read-out: apparent Kd, n = 1
CLK2 = test system: CLK2; design: species or system human, MV4-11 + K-562 + COLO205 + SK-N-BE2 + OVCAR-8; conditions: read-out: apparent Kd, n = 1
CLK4 = test system: CLK4; design: species or system human, MV4-11 + K-562 + COLO205 + SK-N-BE2 + OVCAR-8; conditions: read-out: apparent Kd, n = 1
FER = test system: FER; design: species or system human, MV4-11 + K-562 + COLO205 + SK-N-BE2 + OVCAR-8; conditions: read-out: apparent Kd; compound concentrations:100 nM and 1000 nM (sheet 'Samples'); n = 1
IGF1R = test system: IGF1R; design: species or system human, MV4-11 + K-562 + COLO205 + SK-N-BE2 + OVCAR-8; conditions: read-out: apparent Kd; compound concentrations:100 nM and 1000 nM (sheet 'Samples'); n = 1
INSR = test system: INSR; design: species or system human, MV4-11 + K-562 + COLO205 + SK-N-BE2 + OVCAR-8; conditions: read-out: apparent Kd; compound concentrations:100 nM and 1000 nM (sheet 'Samples'); n = 1
PLK1 = test system: PLK1; design: species or system human, MV4-11 + K-562 + COLO205 + SK-N-BE2 + OVCAR-8; conditions: read-out: apparent Kd; compound concentrations:100 nM and 1000 nM (sheet 'Samples'); n = 1
ADCK1 = test system: ADCK1; design: species or system human, MV4-11 + K-562 + COLO205 + SK-N-BE2 + OVCAR-8; conditions: read-out: apparent Kd, compound concentrations: 100 nM and 1000 nM (sheet 'Samples'), n = 1
LIMK1 = test system: LIMK1; design: species or system human, MV4-11 + K-562 + COLO205 + SK-N-BE2 + OVCAR-8; conditions: read-out: apparent Kd; compound concentrations: 100 nM and 1000 nM (sheet 'Samples'), CATDS: 0.152053831473141; n = 1
NEK1 = test system: NEK1; design: species or system human, MV4-11 + K-562 + COLO205 + SK-N-BE2 + OVCAR-8; conditions: read-out: apparent Kd; compound concentrations: 100 nM and 1000 nM (sheet 'Samples'), CATDS: 0.19071251042520401; n = 1
NEK3 = test system: NEK3; design: species or system human, MV4-11 + K-562 + COLO205 + SK-N-BE2 + OVCAR-8; conditions: read-out: apparent Kd; compound concentrations: 100 nM and 1000 nM (sheet 'Samples'), CATDS: 0.104444124059675; n = 1
Q6ZSR9 = Q6ZSR9 (human, UniProt Q6ZSR9); design: species or system MV4-11 + K-562 + COLO205 + SK-N-BE2 + OVCAR-8; conditions: read-out: apparent Kd; compound concentrations: 100 nM and 1000 nM (sheet 'Samples'), CATDS: 0.122629729389454; n = 1
ULK3 = test system: ULK3; design: species or system human, MV4-11 + K-562 + COLO205 + SK-N-BE2 + OVCAR-8; conditions: read-out: apparent Kd; compound concentrations: 100 nM and 1000 nM (sheet 'Samples'), CATDS: 0.13028538158994399; n = 1
DJA1 = test system: T1, DJA1; design: species or system human, MV4-11 + K-562 + COLO205 + SK-N-BE2 + OVCAR-8; conditions: read-out: apparent Kd; compound concentrations: 100 nM and 1000 nM (sheet 'Samples'), CATDS: 8.1274220944096601E-2; n = 1
T1 construct: gene DNAJA1

MAPK14 = test system: MAPK14; design: species or system human, MV4-11 + K-562 + COLO205 + SK-N-BE2 + OVCAR-8; conditions: read-out: apparent Kd; compound concentrations: 100 nM and 1000 nM (sheet 'Samples'), CATDS: 9.4734585023085197E-2; n = 1
NQO2 = test system: NQO2; design: species or system human, MV4-11 + K-562 + COLO205 + SK-N-BE2 + OVCAR-8; conditions: read-out: apparent Kd; compound concentrations: 100 nM and 1000 nM (sheet 'Samples'), CATDS: 8.1973384609640695E-2; n = 1
PIP4K2C = test system: PIP4K2C; design: species or system human, MV4-11 + K-562 + COLO205 + SK-N-BE2 + OVCAR-8; conditions: read-out: apparent Kd; compound concentrations: 100 nM and 1000 nM (sheet 'Samples'), CATDS: 7.6274821078241906E-2; n = 1
STK16 = test system: STK16; design: species or system human, MV4-11 + K-562 + COLO205 + SK-N-BE2 + OVCAR-8; conditions: read-out: apparent Kd; compound concentrations: 100 nM and 1000 nM (sheet 'Samples'), CATDS: 8.9736368471695804E-2; n = 1
TESK2 = test system: TESK2; design: species or system human, MV4-11 + K-562 + COLO205 + SK-N-BE2 + OVCAR-8; conditions: read-out: apparent Kd; compound concentrations: 100 nM and 1000 nM (sheet 'Samples'), CATDS: 7.0727879355670806E-2; n = 1
TGFBR2 = test system: TGFBR2; design: species or system human, MV4-11 + K-562 + COLO205 + SK-N-BE2 + OVCAR-8; conditions: read-out: apparent Kd; compound concentrations: 100 nM and 1000 nM (sheet 'Samples'), CATDS: 7.2410579705908001E-2; n = 1
[1] = compound concentrations:100 nM and 1000 nM (sheet 'Samples')

Sequence of Q6ZSR9 (Q6ZSR9 whole entry, looked up): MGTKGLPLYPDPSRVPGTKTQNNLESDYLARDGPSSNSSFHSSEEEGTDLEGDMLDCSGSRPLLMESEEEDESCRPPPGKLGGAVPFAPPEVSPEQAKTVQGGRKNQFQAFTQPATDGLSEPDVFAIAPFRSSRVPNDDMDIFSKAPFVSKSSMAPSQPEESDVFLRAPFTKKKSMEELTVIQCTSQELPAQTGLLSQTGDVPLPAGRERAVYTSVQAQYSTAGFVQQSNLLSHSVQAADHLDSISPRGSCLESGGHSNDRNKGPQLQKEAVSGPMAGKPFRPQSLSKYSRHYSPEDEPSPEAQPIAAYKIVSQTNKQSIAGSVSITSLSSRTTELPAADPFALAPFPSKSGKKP

## Nc1ncc(-c2ccc3nccc(-c4ccncc4)c3c2)cc1S(=O)(=O)N1CCOCC1 [GSK1627798A]
ADCK3; compound concentrations: 100 nM and 1000 nM (sheet 'Samples'), CATDS: 7.8381532556713998E-2
  potency estimated from few doses: 1520 nM
PI4KA
  potency estimated from few doses: 893 nM
PIK3CA; compound concentrations: 100 nM and 1000 nM (sheet 'Samples'), CATDS: 0.36477997446567001
  potency estimated from few doses: 11.1 nM
PIK3CB
  potency estimated from few doses: 366 nM
PIK3CD
  potency estimated from few doses: 3.67 nM
PIK3CG; CATDS: 0.133003472389642
  potency estimated from few doses: 258 nM
PRKDC
  potency estimated from few doses: 627 nM
SRRT
  potency estimated from few doses: 1900 nM
TOP2B
  potency estimated from few doses: 1880 nM

## CNC(=O)c1c(F)cccc1Nc1nc(Nc2cc3c(cc2OC)CCN3C(=O)CN(C)C)nc2[nH]ccc12 [GSK1838705]
ADCK3; [1]
  potency estimated from few doses: 1340 nM
CLK1; [1]
  potency estimated from few doses: 376 nM
CLK2; [1]
  potency estimated from few doses: 600 nM
CLK4; [1]
  potency estimated from few doses: 137 nM
FER
  potency estimated from few doses: 133 nM
IGF1R
  potency estimated from few doses: 1130 nM
INSR
  potency estimated from few doses: 759 nM
PIK3CA; [1]
  potency estimated from few doses: 176 nM
PLK1
  potency estimated from few doses: 2350 nM

## O=C(Nc1cccc(-c2nn3ccccc3c2-c2ccnc(Nc3cccc(F)c3)n2)c1)c1c(F)ccc(F)c1Cl [GSK357952A]
ADCK3; compound concentrations: 100 nM and 1000 nM (sheet 'Samples'), CATDS: 1
  potency estimated from few doses: 131 nM

## COc1cc(Nc2nccc(N3CCC(NS(=O)(=O)c4ccc(NC(C)=O)cc4)CC3)n2)cc(OC)c1OC [GSK1379825A]
ADCK1; CATDS: 0.14562784613858401
  potency estimated from few doses: 1000 nM
LIMK1
  potency estimated from few doses: 921 nM
NEK1
  potency estimated from few doses: 610 nM
NEK3
  potency estimated from few doses: 2360 nM
PIK3CG; CATDS: 0.203728906999049
  potency estimated from few doses: 547 nM
Q6ZSR9
  potency estimated from few doses: 1490 nM
ULK3
  potency estimated from few doses: 1280 nM

## CCOc1ccc2c(-c3ccnc(Nc4cc(OC)cc(C(F)(F)F)c4)n3)cnn2n1 [GW807982X_KCGS]
ADCK1; CATDS: 7.5755485484616303E-2
  potency estimated from few doses: 1800 nM
CLK1; compound concentrations: 100 nM and 1000 nM (sheet 'Samples'), CATDS: 0.119172303588979
  potency estimated from few doses: 672 nM
CLK2; compound concentrations: 100 nM and 1000 nM (sheet 'Samples'), CATDS: 0.34791334092069898
  potency estimated from few doses: 132 nM
CLK4; compound concentrations: 100 nM and 1000 nM (sheet 'Samples'), CATDS: 0.107849742816713
  potency estimated from few doses: 811 nM
DJA1
  potency estimated from few doses: 1500 nM
MAPK14
  potency estimated from few doses: 1050 nM
NQO2
  potency estimated from few doses: 1470 nM
PIP4K2C
  potency estimated from few doses: 1760 nM
STK16
  potency estimated from few doses: 1190 nM
TESK2
  potency estimated from few doses: 2180 nM
TGFBR2
  potency estimated from few doses: 2040 nM
